# Measurements: PubChem BioAssay AID1220 (Sanford-Burnham Center for Chemical Genomics, 2008)
# Hit rate of the full screen: of about 190,000 compounds, about 1,300 (0.68%) were called active. For the sample, actives were picked, then their nearest neighbours and some compounds at random. Values without a mark were called inactive. No stated cut-off is given here; in the data, active means inhibition above about 50%; inactive means the rest.
# Target: Mannose-6-phosphate isomerase (Homo sapiens) (UniProt P34949)
# Sequence (P34949 whole entry, looked up): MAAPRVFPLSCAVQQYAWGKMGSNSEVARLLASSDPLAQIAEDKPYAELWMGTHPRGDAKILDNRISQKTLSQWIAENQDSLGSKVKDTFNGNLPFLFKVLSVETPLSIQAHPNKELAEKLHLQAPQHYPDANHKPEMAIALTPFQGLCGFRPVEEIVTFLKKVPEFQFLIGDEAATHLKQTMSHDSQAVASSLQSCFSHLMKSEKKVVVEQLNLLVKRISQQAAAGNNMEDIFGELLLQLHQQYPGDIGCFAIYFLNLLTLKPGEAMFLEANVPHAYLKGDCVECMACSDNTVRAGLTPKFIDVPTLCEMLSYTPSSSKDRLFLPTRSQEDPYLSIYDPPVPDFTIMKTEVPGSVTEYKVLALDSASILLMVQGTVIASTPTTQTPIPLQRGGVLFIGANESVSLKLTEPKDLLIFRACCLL
# Assay: MPI inhibition at elevated mannose 6-phosphate – biochemical, fluorescence intensity, high mannose 6-phosphate, primary screen (AID 1220)
# Conditions: recombinant PMI enzyme, coupled fluorescence intensity; at 20 µM; active compounds read high
row,Structure (SMILES),inhibition
1,O=C(CCN1C(=O)C2C3C=CC(C3)C2C1=O)Nc1ccccc1 (centres undefined),-8.2%
2,COc1ccc(C(=O)Oc2c(CN3CCOCC3)cc(Cl)c3cccnc23)cc1,22.5%
3,CCc1ccc(NC(=S)Nc2cccc3cnccc23)cc1,51.5% (active)
4,O=C(NC1CC1)C1=C[C@@H](c2ccc(Br)cc2)C[C@@H](OCCCCO)O1,-2.7%
5,NC(=O)C1=C[C@@H](c2ccc(C(F)(F)F)cc2)C[C@@H](OCCCCO)O1,57.4% (active)
6,COc1ccc(OC)c(C2CC(=O)N3CN(c4ccccc4F)CSC3=C2C#N)c1 (centres undefined),17.1%
7,COc1ccccc1NC(=O)c1cnc(Nc2ccccc2OC)c2ccccc12,6.4%
8,Cc1ccc(N2C(=S)SC3CS(=O)(=O)CC32)cc1 (centres undefined),-0.7%
9,CCCC12CN3CCN(CC(C3)/C1=N\NC(=O)c1ccccc1Cl)C2,-11.2%
10,CC(=O)c1cnc(Nc2ccc(C)cc2)s1,1.9%
11,Cc1ccc2nc3c(cc2c1)c(NC(=O)c1cccnc1)nn3C,13.2%
12,CCN(CC)c1ccc(/C=N/N2CCOCC2)c(O)c1,53.7% (active)
13,COc1ccc(C(=O)Nc2nc3c(s2)Cc2cc(OC)ccc2-3)cc1,26.8%
14,Cc1ccc(S(=O)(=O)Cc2ccc(C(=O)N3CCc4ccccc4C3)o2)cc1,-0.7%
15,Cc1cc[n+](-c2nc3ccccc3nc2C(=C=[N-])C#N)cc1,51.9% (active)
16,Cc1c2cc(O)c(=O)cc-2oc2cc(O)c(O)cc12,28.8%
17,CCN(CC)c1ccc(/C=N/N2CCN(Cc3ccc(C)cc3)CC2)c(O)c1,30.3%
18,O=c1cc(CN2CCN(c3ccccn3)CC2)nc2sccn12,9.8%
19,O=C(CNCC1CCCO1)N1CCN(S(=O)(=O)c2ccc3ccccc3c2)CC1 (centres undefined),-1.2%
20,Cc1nc2ccc(NC(=O)c3ccc(S(=O)(=O)N4CCOCC4)cc3)cc2s1,-2.3%
21,Cc1ccc(C(=O)NCCCNc2ccccc2[N+](=O)[O-])cc1,1.8%
22,CCCCCn1c(N)c(C#N)c2nc3ccccc3nc21,42.7%
23,O=[N+]([O-])c1ccc(N=Cc2ccc(Br)c([N+](=O)[O-])c2)cc1,7.8%
24,O=[N+]([O-])c1ccccc1-c1ccc(C(=S)N2CCCC2)o1,18.9%
25,O=C(CSc1nnc(-c2cccs2)n1-c1ccccc1)c1ccc2c(c1)OCCO2,6.2%
26,O=Cc1ccc(-n2cc(C=O)c3ccccc32)cc1,-5.3%

row,Structure (SMILES),inhibition
1,CCCn1cc(S(=O)(=O)CC(=O)Nc2ccc(OC)cc2OC)c2ccccc21,56.6% (active)
2,Cn1cc(C2CC(c3ccccc3)=NN2C(=O)c2ccccc2)c2ccccc21 (centres undefined),20.9%
3,COc1ccccc1-c1nc2ccccc2nc1-c1ccccc1,12.5%
4,CCC(=O)Nc1cccc(C(=O)/C=C/c2ccc(F)cc2)c1,9.5%
5,COc1ccc(NC(=S)Nc2ccccc2)cn1,8.5%
6,COc1ccc(N2CCN(CC(=O)NC(=O)NC(C)(C)C)CC2)cc1,12.2%
7,Cc1ccc(SCCC(=O)NCCSCc2ccccc2C)cc1,8.3%
8,CC(C)CCN1CCN(C2CCN(c3ccc4c(c3)OCO4)CC2)CC1CCO (centres undefined),52.3% (active)
9,CCOc1cc(/C=C2\N=C(SC)SC2=O)cc([N+](=O)[O-])c1OC(C)=O,35.6%
10,Cn1c(Cn2c(=O)sc3ccccc32)nnc1SCC(=O)NCC1CCCO1 (centres undefined),2.5%
11,Cc1cc(NC(=O)CN2CCN(S(=O)(=O)c3ccc(Cl)cc3)CC2)no1,2.2%
12,Cc1cc(C)n2c(Nc3ccc4c(c3)OCCO4)c(-c3ccc(C)o3)nc2n1,0.2%
13,O=C(CN1CCN(c2ccc(O)cc2)CC1)Nc1ccc2c(c1)OCCO2,62.8% (active)
14,OCCN1CCN(Cc2cc(Cl)c3cccnc3c2O)CC1,48.3%
15,O=C(NC1=C(Nc2ccc(Cl)cc2)C(=O)c2ccccc2C1=O)c1ccccc1,58% (active)
16,COc1ccc(S(=O)(=O)Nc2ccc(O)c(Sc3ncn[nH]3)c2)cc1,13%
17,CCN(CC)c1ccc(C=Nc2ccc(N(C)C)cc2)c(O)c1,28.1%
18,COc1ccc(/C=N\NC(=O)C2C(=O)NCC2c2ccccc2)cc1O (centres undefined),8.9%
19,CCN(C(=O)CN1CCN(c2ccc(O)cc2)CC1)c1c(N)n(Cc2ccccc2)c(=O)[nH]c1=O,51.6% (active)
20,O=[N+]([O-])c1cc(CN2CCN(c3ccccc3)CC2)c(O)c2ncccc12,35.7%
21,Cc1ccc(C)n1-c1ccccc1N1CCCCC1,-1.9%
22,Cc1ccc(N=Cc2ccc(O)cc2O)cc1F,9.7%
23,O=C1CC(N2CCN(c3ccc(O)cc3)CC2)C(=O)N1c1ccc2c(c1)OCO2 (centres undefined),60.4% (active)
24,COc1ccc(/C(C)=N\NS(=O)(=O)c2ccccc2)cc1OC,4.4%
25,O=C(NCc1ccccc1)NC(O)C(Cl)(Cl)Cl (centres undefined),0.1%
26,CCOc1cc(NC(=S)NCCCN2CCOCC2)c(OCC)cc1NC(=O)c1ccccc1C,47.3%

row,Structure (SMILES),inhibition
1,O=c1[nH]cnc2ccsc12,-6%
2,C=CCOc1c(Cl)cc(CNc2ccc3[nH]c(=O)[nH]c3c2)cc1OC,35%
3,CCOC(=O)c1nn(-c2ccc(C)c(C)c2)cc1O,12.2%
4,Cc1ccc(/C=c2/sc3n(c2=O)CCCN=3)o1,-24.9%
5,Cc1ccc(C(=O)NCc2ccco2)cc1S(=O)(=O)Nc1cccc(C)c1C,0.8%
6,O=C(O)C1Sc2[nH]c(=O)sc2C2c3ccc(O)cc3OC(=O)C12 (centres undefined),55.1% (active)
7,Cn1nc(-c2ccc(Cl)cc2)nc2c(=O)n(C)c(=O)nc1-2,10.6%
8,COc1ccc(NC(C)=O)cc1NC(C)C(=O)Nc1ccc(F)cc1 (centres undefined),7%
9,COc1ccc(CCNC(=O)COC(=O)/C=C/c2cc(OC)c(OC)c(OC)c2)cc1OC,-0.4%
10,CCN(CC)c1ccc(/C=N/NC(=O)c2c[nH]c3ccccc23)cc1,21.6%
11,CC1(C)CC(=O)C(/C=N/c2ncccc2C(=O)O)=C(O)C1,-18.7%
12,CCOC(=O)C1(Cc2ccc(Cl)cc2)CCN(CCCn2cccn2)CC1,3.5%
13,CCOc1cc(NC(=S)Nc2cccc(OC)c2)c(OCC)cc1NC(=O)c1ccc(C)cc1,55.1% (active)
14,COc1cc(CNc2ccc(O)cc2)cc(Br)c1OCc1ccccc1F,57.4% (active)
15,CCSC1=NCCN1S(=O)(=O)c1ccccc1,7.2%
16,Cc1onc(-c2c(F)cccc2Cl)c1C(=O)N1CCCc2ccccc21,4.2%
17,COc1nc(OC)nc(N2CCC(C(=O)NC3CCCCCC3)CC2)n1,1.4%
18,O=C(Cc1cccc2ccccc12)Nc1ccc(OC(F)F)c(Cl)c1,10%
19,Cc1cccc(N2CCN(C(=O)c3ccc(CNc4c(N5CCC(C)CC5)c(=O)c4=O)cc3)CC2C)c1 (centres undefined),4.9%
20,O=[N+]([O-])c1ccc(/C=N/N=C/c2ccc([N+](=O)[O-])o2)o1,24.5%
21,Cc1noc(C)c1COC(=O)CNC(=O)c1cccc(F)c1,-11.8%
22,C=CCn1c(=N)c(C(=O)OCC)cc2c(=O)n3cc(C)ccc3nc21,-2.4%
23,O=C(CSc1ccc(Cl)cc1)Nc1cccc(-c2nc3ncccc3o2)c1,-3.6%
24,CC(/C=N/NC(=O)CSc1nnc(SCc2ccccc2)s1)=C\c1ccco1,54.7% (active)
25,O=C(Nc1cc(N2CCOCC2)ncn1)NC1(C(F)(F)F)Oc2ccccc2O1,7.9%
26,C=CCSc1nnc(NC(=O)c2cn(CC)c3nc(C)ccc3c2=O)s1,-1.9%

row,Structure (SMILES),inhibition
1,Cn1c2c(c(=O)n(C)c1=O)[C@@H]1c3c(ccc4ccccc34)OC[C@@H]1CO2,-2.5%
2,O=C1NC(=S)S/C1=C/c1ccc(N2CCOCC2)o1,-14%
3,CN(C)C(=S)Nc1ccc2ccccc2c1,3.2%
4,O=C(Cn1c(NCCCO)nc2ccccc21)c1cccc(Br)c1,4.9%
5,COC(=O)c1ccccc1NC(=O)CSc1nc(-c2ccco2)cc(C(F)(F)F)n1,12.4%
6,Cc1nnc(N/N=C/c2ccc([N+](=O)[O-])cc2)n1N,68.7% (active)
7,CNCc1ccccc1Sc1cccc(O)c1,-1.7%
8,Cc1ccc(C=Nc2cccnc2N)cc1,63.2% (active)
9,O=C(CCc1ccc(S(=O)(=O)N2CCOCC2)cc1)N/N=C/c1cccc(O)c1,-6.2%
10,COc1ccc(N=Cc2oc3ccc4ccccc4c3c2O)cc1,13.8%
11,COc1ccc(/C=C(\C#N)C(=O)c2c(C)[nH]c3ccccc23)cc1OC,8.5%
12,COc1ccc(CC(=O)NNC(=O)c2cccs2)cc1,-0.3%
13,CCN(CC)C1=CC2=CC(=C(C#N)C#N)CCC2CC1 (centres undefined),50.6% (active)
14,C/C(CCc1ccco1)=N/NC(=O)CCC(=O)Nc1ccc(Br)cc1,7.1%
15,CCS(=O)(=O)N1CCN(S(=O)(=O)c2ccccc2)CC1,1.8%
16,Oc1ccc(/C=N/N=C/c2ccc(O)cc2)cc1,-2.8%
17,O=S(=O)(NCc1ccncc1)c1ccccc1,-9.4%
18,CCCn1c(SCC(=O)NCc2ccc(OC)cc2)n[nH]c1=O,11.2%
19,COc1ccc(-c2nnn(CC(=O)N(CCCN3CCOCC3)C(C(=O)NC3CCCC3)c3ccco3)n2)cc1 (centres undefined),8.7%
20,CCOC(=O)c1cc(-c2ccc(C)cc2)n(CCC(=O)NCCN(C)C)c1C,5.6%
21,O=C(C1=C[C@H](c2csc3ccccc23)C[C@H](OCCCCO)O1)N1CCN(Cc2ccccc2)CC1,22.9%
22,c1ccc(NC2=Nc3cccc4cccc2c34)cc1,9.8%
23,O=C(Cc1cccs1)NC(c1ccccc1)c1ccccc1,-1.3%
24,O=C(c1cnn(-c2ccccc2)c1)c1ccccc1O,10.1%
25,O=c1nc2s/c(=C\c3ccc(-c4ccccc4[N+](=O)[O-])o3)c(=O)n2nc1-c1ccccc1,50.5% (active)
26,Cc1cccc(N2CCN(S(=O)(=O)c3cccc4nonc34)CC2C)c1 (centres undefined),26.5%
